In all, about 16,000 sequences were measured (“rpm ratio (pull-down/input)”: median about 0.94, highest 2% from about 1.7 on). For the sample, the highest values were picked, then their nearest neighbours and some sequences at random.
These sequences were tested against T1, MBP-FoxP1dN (Mus musculus, UniProt P58462 326-579) (assay: PD-seq (MBP pull-down with sequencing); 20 mM Tris-HCl pH 7.5, 100 mM NaCl, 1.5 mM MgCl2, 0.4 uM protein, 0.1 uM dsDNA library, 30 min, room temperature, amylose pull-down; high values mean tight binding). Conditions: protein: recombinant; tags: His6-MBP; chain copies: 2; dsDNA, one strand shown.
T1 sequence: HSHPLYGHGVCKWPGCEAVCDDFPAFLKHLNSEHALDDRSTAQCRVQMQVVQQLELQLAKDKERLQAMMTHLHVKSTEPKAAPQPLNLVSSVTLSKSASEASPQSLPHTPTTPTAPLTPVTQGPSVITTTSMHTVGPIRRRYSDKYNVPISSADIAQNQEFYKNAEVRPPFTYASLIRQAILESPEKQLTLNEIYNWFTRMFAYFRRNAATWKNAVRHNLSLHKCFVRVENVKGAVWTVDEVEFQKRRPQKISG
In short: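 Binding is reads-per-million enrichment of pull-down over input, with replicates pooled. It comes from 30 min room-temperature incubation in Tris pH 7.5 buffer with NaCl and MgCl2 of 0.4 µM His6-MBP-tagged, N-terminally truncated mouse FoxP3 or FoxP1 fragment from E. coli with 0.1 µM Klenow-filled degenerate double-stranded DNA library, followed by amylose resin capture, three washes and Illumina sequencing of the released DNA.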

**Q.** Which binding signal does the source give for “GATGATTGTTCTCCCAGCTGATGAATTAAAATATTCGAGTAAACAAATTTTCCTAATCTTTCTGTTCAAGCGCCATCTAC” here?
**A.** 1.1 RPM ratio (pull-down/input)

**Q.** Which binding signal does the source give for “GATGATTGTTCTCCCAGCTGATGAATTCAATAGATCGAGTAAACAAATTTTCCTAATCTTTCTGTTCAAGCGCCATCTAC” here?
**A.** 0.887 RPM ratio (pull-down/input)

**Q.** With “GATGATTGTTCTCCCAGCTGATGAATTATTTTACTCGAGTAAACAAATTTTCCTAATCTTTCTGTTCAAGCGCCATCTAC” as the sequence, how does the binding signal read?
**A.** 1.2 RPM ratio (pull-down/input)

**Q.** Which binding signal does the source give for “GATGATTGTTCTCCCAGCTGATGAATTTTTTATGTCGAGTAAACAAATTTTCCTAATCTTTCTGTTCAAGCGCCATCTAC” here?
**A.** 1.04 RPM ratio (pull-down/input)

**Q.** How did the binding signal turn out when “GATGATTGTTCTCCCAGCTGATGAATTGAGGCTGTCGAGTAAACAAATTTTCCTAATCTTTCTGTTCAAGCGCCATCTAC” was run?
**A.** 0.891 RPM ratio (pull-down/input)

**Q.** How did the binding signal turn out when “GATGATTGTTCTCCCAGCTGATGAATTATTTTTTTCGAGTAAACAAATTTTCCTAATCTTTCTGTTCAAGCGCCATCTAC” was run?
**A.** 1.5 RPM ratio (pull-down/input)

**Q.** For “GATGATTGTTCTCCCAGCTGATGAATTGCGATGCTCGAGTAAACAAATTTTCCTAATCTTTCTGTTCAAGCGCCATCTAC”, which binding signal is on record?
**A.** 1.2 RPM ratio (pull-down/input)

**Q.** Which binding signal does the source give for “GATGATTGTTCTCCCAGCTGATGAATTTCTGTGCTCGAGTAAACAAATTTTCCTAATCTTTCTGTTCAAGCGCCATCTAC” here?
**A.** 0.877 RPM ratio (pull-down/input)

**Q.** With “GATGATTGTTCTCCCAGCTGATGAATTATTTTCATCGAGTAAACAAATTTTCCTAATCTTTCTGTTCAAGCGCCATCTAC” as the sequence, how does the binding signal read?
**A.** 1.27 RPM ratio (pull-down/input)

**Q.** For “GATGATTGTTCTCCCAGCTGATGAATTGAATTTGTCGAGTAAACAAATTTTCCTAATCTTTCTGTTCAAGCGCCATCTAC”, which binding signal is on record?
**A.** 0.98 RPM ratio (pull-down/input)

**Q.** Which binding signal does the source give for “GATGATTGTTCTCCCAGCTGATGAATTGCCTAAGTCGAGTAAACAAATTTTCCTAATCTTTCTGTTCAAGCGCCATCTAC” here?
**A.** 0.889 RPM ratio (pull-down/input)

**Q.** “GATGATTGTTCTCCCAGCTGATGAATTGCGTACGTCGAGTAAACAAATTTTCCTAATCTTTCTGTTCAAGCGCCATCTAC” was tested. Which binding signal did it give?
**A.** 1.1 RPM ratio (pull-down/input)

**Q.** With “GATGATTGTTCTCCCAGCTGATGAATTTCCTACCTCGAGTAAACAAATTTTCCTAATCTTTCTGTTCAAGCGCCATCTAC” as the sequence, how does the binding signal read?
**A.** 0.823 RPM ratio (pull-down/input)

**Q.** How did the binding signal turn out when “GATGATTGTTCTCCCAGCTGATGAATTTGTTAGTTCGAGTAAACAAATTTTCCTAATCTTTCTGTTCAAGCGCCATCTAC” was run?
**A.** 1.78 RPM ratio (pull-down/input)

**Q.** Which binding signal does the source give for “GATGATTGTTCTCCCAGCTGATGAATTGATGTTATCGAGTAAACAAATTTTCCTAATCTTTCTGTTCAAGCGCCATCTAC” here?
**A.** 2.17 RPM ratio (pull-down/input)

**Q.** Which binding signal does the source give for “GATGATTGTTCTCCCAGCTGATGAATTCGGTTTCTCGAGTAAACAAATTTTCCTAATCTTTCTGTTCAAGCGCCATCTAC” here?
**A.** 0.847 RPM ratio (pull-down/input)

**Q.** With “GATGATTGTTCTCCCAGCTGATGAATTCGCCACTTCGAGTAAACAAATTTTCCTAATCTTTCTGTTCAAGCGCCATCTAC” as the sequence, how does the binding signal read?
**A.** 0.857 RPM ratio (pull-down/input)

**Q.** Which binding signal does the source give for “GATGATTGTTCTCCCAGCTGATGAATTCCTTTTATCGAGTAAACAAATTTTCCTAATCTTTCTGTTCAAGCGCCATCTAC” here?
**A.** 0.896 RPM ratio (pull-down/input)

**Q.** How did the binding signal turn out when “GATGATTGTTCTCCCAGCTGATGAATTCGTCCTATCGAGTAAACAAATTTTCCTAATCTTTCTGTTCAAGCGCCATCTAC” was run?
**A.** 0.835 RPM ratio (pull-down/input)

**Q.** How did the binding signal turn out when “GATGATTGTTCTCCCAGCTGATGAATTTTCACATTCGAGTAAACAAATTTTCCTAATCTTTCTGTTCAAGCGCCATCTAC” was run?
**A.** 0.987 RPM ratio (pull-down/input)

**Q.** How did the binding signal turn out when “GATGATTGTTCTCCCAGCTGATGAATTTTTAAGTTCGAGTAAACAAATTTTCCTAATCTTTCTGTTCAAGCGCCATCTAC” was run?
**A.** 0.97 RPM ratio (pull-down/input)

**Q.** “GATGATTGTTCTCCCAGCTGATGAATTACGATTGTCGAGTAAACAAATTTTCCTAATCTTTCTGTTCAAGCGCCATCTAC” was tested. Which binding signal did it give?
**A.** 1.16 RPM ratio (pull-down/input)

**Q.** With “GATGATTGTTCTCCCAGCTGATGAATTTGCATCTTCGAGTAAACAAATTTTCCTAATCTTTCTGTTCAAGCGCCATCTAC” as the sequence, how does the binding signal read?
**A.** 1.89 RPM ratio (pull-down/input)

**Q.** Which binding signal does the source give for “GATGATTGTTCTCCCAGCTGATGAATTATCTTGGTCGAGTAAACAAATTTTCCTAATCTTTCTGTTCAAGCGCCATCTAC” here?
**A.** 0.937 RPM ratio (pull-down/input)

**Q.** With “GATGATTGTTCTCCCAGCTGATGAATTTTATGTTTCGAGTAAACAAATTTTCCTAATCTTTCTGTTCAAGCGCCATCTAC” as the sequence, how does the binding signal read?
**A.** 1.19 RPM ratio (pull-down/input)

**Q.** Which binding signal does the source give for “GATGATTGTTCTCCCAGCTGATGAATTGGTTGGTTCGAGTAAACAAATTTTCCTAATCTTTCTGTTCAAGCGCCATCTAC” here?
**A.** 1 RPM ratio (pull-down/input)

**Q.** For “GATGATTGTTCTCCCAGCTGATGAATTATTTATCTCGAGTAAACAAATTTTCCTAATCTTTCTGTTCAAGCGCCATCTAC”, which binding signal is on record?
**A.** 1.76 RPM ratio (pull-down/input)

**Q.** How did the binding signal turn out when “GATGATTGTTCTCCCAGCTGATGAATTCCTGTTGTCGAGTAAACAAATTTTCCTAATCTTTCTGTTCAAGCGCCATCTAC” was run?
**A.** 2.34 RPM ratio (pull-down/input)

**Q.** “GATGATTGTTCTCCCAGCTGATGAATTAATGTTTTCGAGTAAACAAATTTTCCTAATCTTTCTGTTCAAGCGCCATCTAC” was tested. Which binding signal did it give?
**A.** 2.45 RPM ratio (pull-down/input)

**Q.** With “GATGATTGTTCTCCCAGCTGATGAATTCCTAATATCGAGTAAACAAATTTTCCTAATCTTTCTGTTCAAGCGCCATCTAC” as the sequence, how does the binding signal read?
**A.** 1.07 RPM ratio (pull-down/input)

**Q.** For “GATGATTGTTCTCCCAGCTGATGAATTCATGATGTCGAGTAAACAAATTTTCCTAATCTTTCTGTTCAAGCGCCATCTAC”, which binding signal is on record?
**A.** 1.21 RPM ratio (pull-down/input)

**Q.** How did the binding signal turn out when “GATGATTGTTCTCCCAGCTGATGAATTTGATATGTCGAGTAAACAAATTTTCCTAATCTTTCTGTTCAAGCGCCATCTAC” was run?
**A.** 1 RPM ratio (pull-down/input)

— PMC12820563, “FoxP3 forms a head-to-head dimer in vivo and stabilizes its multimerization on adjacent microsatellites”
